Source: PubChem BioAssay AID1846 (The Scripps Research Institute Molecular Screening Center, 2009)
Where “and” joins values, the source holds several entries; their conditions need not be identical. Equal values may be shown once. About 1,500 (65%) of roughly 2,300 compounds were called active. Cut-off read from the data, not from the text of the source: active = inhibition above about 18%; inactive = the rest. So high a share suggests a set chosen from earlier hits. Not all results are given here. Some structures have more than one record in an assay (separate samples or runs), and their calls can disagree.

molecular target: Heat shock protein HSP 90-alpha (Homo sapiens) (UniProt P07900); test: HSP90 inhibitors, confirmation, cell lysate, luminescence (AID 1846); conditions: rabbit reticulocyte lysate, luciferase refolding luminescence, 3 h; at 5.9 µM; stronger effect = higher value;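 note: 0% = vehicle wells and 100% = reference inhibitor wells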

Compound	inhibition
CCOc1ccc(OCc2cccc(C(=O)N(CC)CC)c2)cc1	39.7% (active)
CCOc1ccc(-c2nnc(-c3ccco3)o2)cc1	60.3% (active)
CCOC(=O)C1=C(c2ccc(OC)cc2)C(=O)c2ccccc2C1=O	95.3% (active)
O=C(Cc1ccccc1)N1CCN(S(=O)(=O)c2ccc([N+](=O)[O-])cc2)CC1	53.5% (active)
COC(=O)c1sc(NC(=O)c2ccc(OC)cc2OC)nc1C	67.3% (active)
CCCS(=O)(=O)N1CCCC(C(=O)NCCN2CCCCC2C)C1 (stereo unspecified)	1.9% (inactive)
O=C(Nc1cccnc1)c1noc2c1CCCCC2	48% (active)
CCN(CC)CCn1c(N)c(S(=O)(=O)c2ccccc2)c2nc3ccccc3nc21	-3.4% (inactive)
COc1cccc(/C=C/c2ccc3ccccc3n2)c1OC(C)=O	72.3% (active)
Cc1cccc(C(=O)OC(C)CN2CCN(C)CC2)c1 (stereo unspecified)	19.1% (active)
c1c2c(cc3sc(N4CCCCC4)nc13)OCCO2	81.9% (active)
CCS(=O)(=O)c1cc([N+](=O)[O-])c(Sc2ccccc2N)s1	56% (active)
CCOc1c(Br)cc(/C=C2\C(=O)N(CCC#N)N=C2C)cc1OC	-11.9% (inactive)
COc1ccc(/C=N/Nc2ccccc2C(=O)O)cc1	29.5% (active)
COc1cc(C(=O)NN(CCC#N)C2=NS(=O)(=O)c3ccccc32)cc(OC)c1OC	-4.73% (inactive)
COc1ccc(CNC(=O)/C(C#N)=C/c2cccc(OC)c2OC)cc1	18.9% (active)
COc1cc(SC)ccc1C(=O)Nc1nc(C)cs1	94% (active)
Cc1nc2cc(NC(=O)Nc3cccc(F)c3)ccc2n1C	40.5% (active)
CCOC(=O)CNC(=O)c1nn(-c2cccc(OC)c2)c(=O)c2ccccc12	-0.53% (inactive)
Clc1cccc(N=C2NN=C(c3ccc4c(c3)OCCO4)CS2)c1	41.5% (active)
CC(C)Nc1ccc(-n2nc3ccccc3[n+]2[O-])cc1	51.6% (active)
O=C(Cn1c[n+](CC(=O)c2ccc([N+](=O)[O-])cc2)cn1)c1ccc([N+](=O)[O-])cc1	3.57% (inactive) and 48.8% (active)

Compound	inhibition
Cc1cccc(CCNC(=O)Cn2ncc3c([nH]c4ccc(C)cc43)c2=O)c1	5.53% (inactive)
CN(c1ccc2nc3ccccc3c(=O)n2n1)C1CCCCC1	90.9% (active)
Clc1ccc(-c2cc(-c3ccccn3)on2)c(Cl)c1	84.9% (active)
Cc1ccc(C(=O)O/N=C(\N)c2ccccn2)cc1Cl	29.5% (active)
CCc1ccc2oc(-c3ccc(N)cc3)nc2c1	53.6% (active)
CCc1nc(SCC(=O)Nc2ccccc2OC)n[nH]1	1.4% (inactive)
CCOC(=O)N1CCN(Cc2nc3c(c(=O)n(C)c(=O)n3C)n2Cc2ccccc2)CC1	-3.3% (inactive)
COc1cccc2c(C)c(C(=O)O)[nH]c12	56.9% (active)
COc1ccc(C(=O)Nc2ccccc2C(=O)N/N=C/c2ccccc2OC)cc1	74.7% (active)
Cc1ccc(Nc2nc(-c3ccc(O)cc3O)cs2)nc1	0.63% (inactive)
CCOc1ccc(OCc2ccc(C(=O)N(C)c3ccccc3)o2)cc1	28.8% (active)
O=C1CCC([N+](=O)[O-])C(c2ccccc2Br)N1 (stereo unspecified)	-5.63% (inactive)
Cc1ccsc1C(=O)OCC(=O)c1cc(C)n(CC2CCCO2)c1C (stereo unspecified)	89.3% (active)
CC(C)c1nc2ccc(C(=O)O)cc2[nH]1	55.6% (active)
O=C(CSC(=S)N1CCOCC1)c1ccccc1	57.6% (active)
Cc1sc2nc(CSCC(=O)Nc3c(Cl)cccc3Cl)[nH]c(=O)c2c1C	-4.2% (inactive)
COc1ccc(C(=O)Nc2ccccc2C(=O)N/N=C/c2ccc(O)c(OC)c2)cc1	98.7% (active)
O=C(CN1C(=O)c2ccccc2S1(=O)=O)N1CCc2ccccc21	46.1% (active)
Cc1nc2ccc(C(=O)O)cc2[nH]1	46.4% (active)
COCc1cc(=O)[nH]c2cc(NC(=O)C(F)(F)F)c(C)cc12	-8.2% (inactive)
O=C(O)c1ccc(N=NN2CCOCC2)cc1	-8.5% (inactive)
C/C(=N\NC(=S)NC1CCCCC1)c1ccc(C)o1	3.2% (inactive)

Compound	inhibition
CCOc1ccc(C2NC(=S)NC3=C2CCc2ccccc23)cc1 (stereo unspecified)	28.4% (active)
CCCOc1ccc(C(=O)NCCc2ccccc2)cc1	49.2% (active)
Cc1ccc(-c2cn3cc(C)ccc3n2)cc1	90.3% (active)
CCCCNC(=O)Nc1c(C)cc(SC#N)cc1C	4.17% (inactive)
Cc1ccc2nc(/C(C#N)=C\c3ccc(OC(=O)c4cccs4)cc3)[nH]c2c1	-11% (inactive)
CSCCC(C(=O)NC1=NCCS1)N1C(=O)c2ccccc2C1=O (stereo unspecified)	-7.1% (inactive)
Cc1ccc(-n2c(SCC(=O)Nc3ncc(Cl)cc3Cl)nc3ccccc32)cc1	14% (inactive)
CN(CCO)c1ccc(/C=N/Nc2nncc3ccccc23)cc1	91.8% (active)
c1ccc(-c2noc(-c3cccs3)n2)nc1	43.7% (active)
Cc1csc(SCC(=O)Nc2sccc2C#N)n1	42.4% (active)
Clc1ccc2nc(CSc3ccccc3)cn2c1	57% (active)
C=CCN1CCN(C(=O)CCCc2ccccc2)CC1	52.5% (active)
COc1ccc(-n2nnnc2-c2nc3ccccc3s2)cc1	51.8% (active)
COc1ccc(/C=C/c2noc(-c3ccccc3OC(C)=O)n2)cc1	45.2% (active)
COC(=O)C1[C@H]2SC(C)(C)C(C(=O)OC)N2C(=O)N1Cc1nc2ccccc2s1 (stereo partly specified)	-5.33% (inactive)
COc1cc(CNC2CCCCC2)c(Br)cc1OC1CCCC1	5.53% (inactive)
Cc1nn(CC(=O)Nc2ccc(F)cc2)c(=O)c2ccccc12	-9.73% (inactive)
COc1ccc(Cl)cc1NC(=O)Cn1nc(-c2ccc(C)cc2)n(C)c1=S	-3.4% (inactive)
CCCCCc1ccc(-c2ccc(C(=O)O)cc2)nc1	72.4% (active)
Cn1c(-c2ccco2)nc2cc3ccccc3cc21	58.9% (active)
Cc1cccc(NC(=O)/C=C/c2ccc3c(c2)OCO3)n1	40.6% (active)
CC(C)(C)OC(=O)c1c(N)n(CCCN2CCCC2=O)c2nc3ccccc3nc12	-5.73% (inactive)
